Experimental data: PubChem BioAssay (EPA / NIEHS)
Records with an inconclusive call do not appear. Calls of active or inactive are those of the source. How the source made its calls, unless noted: active means hit-call score of the fitted dose curve at least 0.9, where 1 is the maximum; inactive means score below 0.9.

How the values were obtained:
[1] = CCTE_Shafer_MEA_dev_firing_rate_mean: CCTE's Neural Network Formation Assay for Mean Firing Rate, Shafer Lab (AID 2284031);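 further: curve fitted for loss of firing so AC50 reflects decreased mean firing rate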
Procedure, shortened: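 Rat primary cortical neurons were seeded on multielectrode arrays and treated from plating through day 12, with redosing at each feed. Spontaneous spiking was recorded four times; mean firing rate AUC was fitted downward against DMSO.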

[2] = CCTE_Shafer_MEA_dev_per_burst_spike_percent: CCTE's Neural Network Formation Assay for Percent of Spikes in a Burst, Shafer Lab (AID 2284032);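 further: fitted as a decrease in burst spike percentage below DMSO baseline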
Procedure, shortened: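 Rat primary cortical neurons on 16-electrode MEA wells, dosed from plating day 0 for 12 days with renewal on DIV 5 and 9; spikes-in-bursts percentage averaged over bursting electrodes, collapsed as AUC across days 5, 7, 9, 12; loss direction versus DMSO.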

[3] = CCTE_Shafer_MEA_dev_active_electrodes_number: CCTE's Neural Network Formation Assay for Number of Active Electrodes, Shafer Lab (AID 2284040; active means hit-call score of the fitted dose curve at least 0.9, where 1 is the maximum;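 further: potency for loss of active electrodes versus DMSO so lower counts are hits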)
Procedure, shortened: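 Primary rat cortical neurons on 16-electrode MEA wells, exposed from day 0 through day 12 with compound renewed at DIV 5 and 9 feeds. Active electrodes (mean firing ≥5 spikes/min) counted at DIV 5, 7, 9, 12; trapezoidal AUC across days, loss-of-signal versus DMSO.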

[4] = CCTE_Shafer_MEA_dev_burst_rate: CCTE's Neural Network Formation Assay for Burst Rate, Shafer Lab (AID 2284042);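 further: potency for loss of burst rate below DMSO control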
Procedure, shortened: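 Primary rat cortical neurons on PEI-coated 48-well MEA plates (laminin added with cells at plating) (16 electrodes/well), exposed from plating to day 12, dosing renewed at DIV 5 and 9. Burst rate averaged over active electrodes, recorded DIV 5, 7, 9, 12, summarized as AUC; loss versus DMSO.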

[5] = CCTE_Shafer_MEA_dev_bursting_electrodes_number: CCTE's Neural Network Formation Assay for Number of Bursting Electrodes, Shafer Lab (AID 2284043; active means hit-call score of the fitted dose curve at least 0.9, where 1 is the maximum;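 further: potency is for loss of bursting electrodes relative to DMSO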)
Procedure, shortened: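 Primary rat cortical neurons were cultured on PEI-coated 48-well MEA plates (16 electrodes/well) and exposed from plating through day 12, with compound renewed at feeds on DIV 5 and 9. Electrodes bursting ≥1 per 2 min were counted on DIV 5, 7, 9, 12; trapezoidal AUC taken.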

[6] = CCTE_Shafer_MEA_dev_per_burst_interspike_interval: CCTE's Neural Network Formation Assay for Burst Interspike Interval, Shafer Lab (AID 2284044);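 further: mean spike spacing inside bursts as AUC over recordings on days 5 7 9 12; potency for a decrease of within-burst interspike interval below DMSO level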
Procedure, shortened: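 Rat cortical primary cultures, 16 electrodes/well; compound from plating, renewed with full media change DIV 5 and 9. Spikes via adaptive detector; per-burst ISI well-mean over active bursting electrodes; AUC of DIV 5/7/9/12 recordings; loss-direction fit vs DMSO.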

[7] = CCTE_Shafer_MEA_dev_burst_duration_mean: CCTE's Neural Network Formation Assay for Mean Burst Duration, Shafer Lab (AID 2284045);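 further: curve fitted for loss meaning shorter burst duration than DMSO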
Procedure, shortened: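 Primary rat cortical neurons on PEI-coated 16-electrode MEA wells, exposed from plating through day 12 with compound renewed at DIV 5 and 9; spontaneous activity recorded days 5, 7, 9, 12. Well-mean burst duration collapsed as trapezoidal AUC, fitted for loss versus DMSO.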

[8] = CCTE_Shafer_MEA_dev_interburst_interval_mean: CCTE's Neural Network Formation Assay for Mean Interburst Interval, Shafer Lab (AID 2284046);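 further: well-mean interburst interval of bursting electrodes as AUC over four recording days; curve fitted for decrease in interburst interval relative to DMSO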
Procedure, shortened: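 Recordings on days 5, 7, 9 and 12 give well-mean interburst interval across actively bursting electrodes, summarized as area under the curve. Cultures: rat cortical neurons, continuous exposure from day 0, compound renewed at feeds; decrease analyzed versus DMSO.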

[9] = CCTE_Shafer_MEA_dev_inter_network_spike_interval_mean: CCTE's Neural Network Formation Assay for Mean Inter-network Spike Interval, Shafer Lab (AID 2284047);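 further: potency for a decrease in mean inter-network spike interval below DMSO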
Procedure, shortened: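 Primary rat cortical neurons on 16-electrode MEA wells, exposed from plating day 0 through DIV 12, compound renewed at DIV 5 and 9 media changes. Mean interval between network-spike peaks recorded DIV 5, 7, 9, 12; collapsed as trapezoidal AUC, fitted downward versus DMSO.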

[10] = CCTE_Shafer_MEA_dev_network_spike_peak: CCTE's Neural Network Formation Assay for Mean Number of Electrodes in Network Spike, Shafer Lab (AID 2284049);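 further: fitted for loss of signal meaning fewer electrodes in network spikes than DMSO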
Procedure, shortened: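 Continuous 12-day exposure of rat cortical cultures, starting at plating, on MEA plates. Endpoint: electrodes participating in network-spike peaks, AUC across DIV 5–12, DMSO as negative control.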

[11] = CCTE_Shafer_MEA_dev_spike_duration_mean: CCTE's Neural Network Formation Assay for Mean Spike Duration, Shafer Lab (AID 2284051);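 further: mean network spike duration pooled as area under curve over DIV 5 to 12 recordings; potency for a decrease in mean network spike duration versus DMSO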
Procedure, shortened: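 Primary rat cortical neurons on 16-electrode MEA wells (PEI-coated, laminin in plating drop), exposed from plating through DIV 12 with compound renewed at DIV 5 and 9. Mean network-spike duration recorded DIV 5, 7, 9, 12; trapezoidal AUC across days, DMSO baseline.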

[12] = CCTE_Shafer_MEA_dev_network_spike_duration_std: CCTE's Neural Network Formation Assay for Standard Deviation of Network Spike Duration, Shafer Lab (AID 2284052);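 further: area under curve of spike duration SD across recording days 5 to 12; hits are decreases in network spike duration SD versus DMSO vehicle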
Procedure, shortened: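 Primary rat cortical neurons on PEI-coated 16-electrode MEA wells, exposed from plating day 0 through day 12 with compound renewed at DIV 5 and 9. Network spike duration SD recorded on days 5, 7, 9, 12, collapsed as trapezoidal AUC; loss-of-signal fit versus DMSO.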

[13] = CCTE_Shafer_MEA_dev_per_network_spike_spike_number_mean: CCTE's Neural Network Formation Assay for Mean Number of Spikes in a Network Spike, Shafer Lab (AID 2284053);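 further: fitted as decrease in spikes per network spike relative to DMSO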
Procedure, shortened: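 Primary rat cortical neurons on 48-well, 16-electrode MEA plates were exposed from plating to DIV 12, with dosing renewed on DIV 5 and 9. Spikes per network spike (0.05 s peak window) were recorded on DIV 5, 7, 9 and 12 and collapsed as trapezoidal AUC versus DMSO.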

[14] = CCTE_Shafer_MEA_dev_per_network_spike_spike_percent: CCTE's Neural Network Formation Assay for Percent of Spikes in a Network Spike, Shafer Lab (AID 2284054)
Procedure, shortened: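 Primary rat cortical neurons on 16-electrode MEA wells (PEI-coated, laminin at plating), exposed from day 0 with renewal at DIV 5 and 9; spikes within 0.05 s of network-spike peaks over total spikes, AUC across days 5, 7, 9, 12.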

[15] = CCTE_Shafer_MEA_dev_LDH: CCTE's Lactate Dehydrogenase Assay for Cytotoxicity in the Neural Network Formation Assay, Shafer Lab (AID 2284068; active means hit-call score of the fitted dose curve at least 0.9, where 1 is the maximum;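 further: exposure for twelve days from plating with re-dosing on DIV 5 and 9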)
Procedure, shortened: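 Primary rat cortical neurons were plated on PEI/laminin MEA plates and exposed from day 0 for twelve days, with compound renewed at DIV 5 and 9. Cytotoxicity was determined by spectrophotometric LDH assay relative to DMSO.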

[16] = CCTE_Shafer_MEA_dev_AB: CCTE's Alamar Blue Assay for Cytotoxicity in the Neural Network Formation Assay, Shafer Lab (AID 2284083; active means hit-call score of the fitted dose curve at least 0.9, where 1 is the maximum;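 further: twelve days of exposure from plating with re-dosing on DIV 5 and 9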)
Procedure, shortened: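 Primary rat cortical neurons on PEI-coated 48-well MEA plates, 1.5 x 10^5 cells/well in laminin drop; compound exposure from day 0 of plating for twelve days, renewed at medium changes on DIV 5 and 9. Viability read as resazurin reduction by fluorescence, relative to DMSO.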

[17] = CCTE_Shafer_MEA_dev_mutual_information_norm: CCTE's Neural Network Formation Assay for Mutual Information Normalization, Shafer Lab (AID 2284091);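 further: mutual information between electrodes summarised as area under curve across four recording days; potency is for a decrease in mutual information relative to DMSO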
Procedure, shortened: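 Rat cortical cultures, 48-well MEA, continuous exposure DIV 0–12 with full media/compound change DIV 5 and 9. Readout: inter-electrode mutual information, AxIS adaptive spike detection; AUC across DIV 5/7/9/12 recordings; DMSO baseline, negative fitting direction.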

[18] = CCTE_Shafer_MEA_dev_correlation_coefficient_mean: CCTE's Neural Network Formation Assay for Mean Correlation Coefficient, Shafer Lab (AID 2284093);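 further: well mean pairwise spike train correlation integrated as AUC over recording days 5 to 12; potency fitted for loss of correlation relative to DMSO vehicle wells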
Procedure, shortened: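 Spontaneous activity recorded on days 5, 7, 9 and 12 post-plating; pairwise spike correlations are averaged across active electrodes and collapsed to an area-under-curve. Rat cortical cultures are dosed from plating through 12 days, with compound renewed at media changes.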

[19] = UKN2_HCS_IMR90_neural_migration: University of Konstanz (UKN) Leist Lab Neural Crest Cell Migration Assay in human induced IMR90 Pluripotent Stem Cells (UKN2) (AID 2284204); conditions: actives raise or lower the signal
Procedure, shortened: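 iPSC-derived IMR90 neural crest cells on PLO/laminin/fibronectin were seeded around silicone stoppers; after stopper removal, migration in N2-S medium with EGF and FGF ran 24 h before 24 h chemical exposure. Calcein-AM/Hoechst high-content imaging; bidirectional fit versus DMSO.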

[20] = IUF_NPC1b_proliferation_BrdU_72hr: Leibniz Research Institute for Environmental Medicine (IUF) 72-hour Neural Progenitor Cell Bromodeoxyuridine (BrdU) Proliferation Assay (NPC1b) (AID 2284207)
Procedure, shortened: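 hNPC spheres (primary, GW 16-19 fetal cortex), single sphere/well, EGF+FGF medium; 72 h compound, no renewal; BrdU pulse last 16 h; luminescent ELISA; activity vs DMSO baseline; growth-factor withdrawal as positive control.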

[21] = IUF_NPC1a_proliferation_area_72hr: Leibniz Research Institute for Environmental Medicine (IUF) 72-hour Neural Progenitor Cell Proliferation Area Assay (NPC1a) (AID 2284208)
Procedure, shortened: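 Read-out: increase in sphere area over 72 h by automated phase-contrast imaging, fitted in positive direction versus DMSO baseline. One hNPC sphere (0.25-0.35 mm) per well in EGF/FGF medium; growth-factor withdrawal served as positive control.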

[22] = IUF_NPC1_viability_72hr: Viability Assessment at 72 hours in the Leibniz Research Institute for Environmental Medicine (IUF) Neural Progenitor Cell Proliferation Assay (NPC1) (AID 2284209)
Procedure, shortened: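 hNPC spheres, 1/well, EGF+FGF medium, 37C/5% CO2; dosed day 0, 72 h, no re-dosing. Resazurin reduction (alamar blue) fluorescence; DMSO = negative control/baseline; growth-factor-free wells as positive control.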

[23] = CCTE_Mundy_HCI_Cortical_Synap_Neur_Matur_NeuriteSpotCountPerNeuriteLength: CCTE's Synaptogenesis and Neurite Maturation Assay in rat cortical cells for Neurite Spot Count per Neurite Length, Mundy Lab (AID 2284210)
Procedure, shortened: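 Rat primary cortical cultures, glia arrested with AraC at DIV 5, were dosed with media change at DIV 7 and fixed at DIV 12. Synaptophysin puncta per MAP2-labelled neurite length were quantified by high-content imaging versus DMSO.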

[24] = CCTE_Mundy_HCI_Cortical_Synap_Neur_Matur_BPCount: CCTE's Synaptogenesis and Neurite Maturation Assay in rat cortical cells for Branch Point Count, Mundy Lab (AID 2284211)
Procedure, shortened: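 Rat primary cortical cultures, AraC added DIV 5; chemicals dosed DIV 7 through DIV 12. Fixed cells stained for MAP2, synaptophysin and Hoechst; neurite branch points counted by automated high-content imaging, fitted relative to DMSO.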

[25] = CCTE_Mundy_HCI_Cortical_NOG_NeuriteCount: CCTE's Neurite Outgrowth Assay in rat cortical cells for Neurite Count, Mundy Lab (AID 2284212);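 further: cells fixed about two days after chemical exposure began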
Procedure, shortened: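 Neurite number per cell from high-content imaging of betaIII-tubulin immunostaining, with Hoechst nuclear counterstain.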

[26] = CCTE_Mundy_HCI_Cortical_NOG_NeuriteLength: CCTE's Neurite Outgrowth Assay in rat cortical cells for Neurite Length, Mundy Lab (AID 2284213);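 further: neurites imaged about 48 to 50 h after chemical exposure began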
Procedure, shortened: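 Neurite length was read by high-content imaging of βIII-tubulin-labelled neurites in rat primary cortical cultures. Activity was fitted relative to DMSO.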

[27] = CCTE_Mundy_HCI_Cortical_Synap_Neur_Matur_NeuriteLength: CCTE's Synaptogenesis and Neurite Maturation Assay in rat cortical cells for Neurite Length, Mundy Lab (AID 2284214)
Procedure, shortened: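 Rat cortical neurons, AraC at DIV 5; compound + media change DIV 7, end DIV 12 (288.33 h). Fix, MAP2/synaptophysin/Hoechst immunostain, automated HCI of neurite length vs DMSO.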

Measured: AC50

CC1(C)C(C=C(Cl)Cl)C1C(=O)O[C@H](C#N)c1cccc(Oc2ccccc2)c1 (some centres not stated)
active: [1] 0.711 µM | [2] 4.59 µM | [3] 4.44 µM | [4] 1.95 µM | [5] 3.6 µM | [6] 2.89 µM | [7] 0.65 µM | [8] 8.7 µM | [9] 1.03 µM | [10] 2.75 µM | [11] 2.95 µM | [12] 3.1 µM | [13] 2.74 µM | [14] 7.68 µM | [15] 5.77 µM | [16] 5.41 µM | [17] 2.9 µM | [18] 4.48 µM | [20] 12.8 µM | [23] 15.6 µM | [24] 12.8 µM | [25] 80 µM | [26] 82 µM | [27] 11 µM
inactive: [19] | [21] | [22]
